Laboratory results as given in PubChem BioAssay (Tox21).
Records with an inconclusive call do not appear. Calls of active or inactive are those of the source. Unless noted, calls follow the shape of the dose curve; as a rule, active = well fitted curve in the direction sought with a large enough effect in the repeat runs; inconclusive = weak or mixed curves; inactive = no such curve, though single readings can be large; an effect the other way counts as inactive or inconclusive.

Columns and labels:
[1] = qHTS assay for small molecules that induce genotoxicity in human embryonic kidney cells expressing luciferase-tagged ATAD5 - cell viability (AID 651634; calls by dose curve; also: nearly all actives have a fitted effect of over 25% in size)
Procedure, shortened: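 After 15.5 hr incubation with compound at 37C, 5% CO2, HEK293T ATAD5-luciferase cells received CellTiter-Fluor reagent; fluorescence intensity was quantified following 30 min at 37C.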

[2] = qHTS assay for small molecule disruptors of the mitochondrial membrane potential - cell viability (AID 720634; calls by dose curve; also: nearly all actives have a fitted effect of over 20% in size; also: potency is read from the fitted curve at half-maximal effect)
Procedure, shortened: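 ATP-based luminescent viability readout (CellTiter-Glo, 30 min, room temperature) in HepG2 cells multiplexed with the m-MPI membrane potential dye; compound exposure lasted 1 hr at 37 C.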

[3] = qHTS assay for small molecule disruptors of the mitochondrial membrane potential (AID 720635); also: potency is read from the fitted curve at half-maximal effect
Procedure, shortened: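 Mitochondrial membrane potential tracked with Mito-MPS dye, red aggregates (ex 540/em 590 nm) against green monomers (ex 490/em 535 nm). Compound treatment 1 hr at 37C, dye 30 min in HepG2.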

[4] = qHTS assay to test for compound auto fluorescence at 590 nm (red) in HepG2 cells (AID 720674)
Procedure, shortened: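 We screened compounds on adherent HepG2 cells, incubating them for an hour at 37 C in 5% CO2 before reading emission at 590 nm under 540 nm excitation; values reflect equivalence to Rose Bengal sodium fluorescence.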

[5] = qHTS assay to test for compound auto fluorescence at 535 nm (green) in HepG2 cells (AID 720675)
[6] = qHTS assay to test for compound auto fluorescence at 590 nm (red) in HEK293 cells (AID 720679)
Procedure, shortened: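 HEK293 cells (2,000/well, medium with 10% dialyzed FBS) attached for 4-5 hr at 37C, received 23 nL compound and were incubated overnight at 37C, 5% CO2. Red fluorescence was then read at 540/590nm Ex/Em, referenced to Rose Bengal sodium.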

[7] = qHTS assay to test for compound auto fluorescence at 535 nm (green) in HEK293 cells (AID 720680)
[8] = qHTS assay to test for compound auto fluorescence at 460 nm (blue) in HEK293 cell free culture (AID 720681)
Procedure, shortened: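 Blue fluorescence (Ex 405/Em 460 nm, triamterene-equivalent) was read immediately after pin transfer of compound or DMSO into medium (DMEM, 10% FBS) without cells.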

[9] = qHTS assay to test for compound auto fluorescence at 535 nm (green) in HEK293 cell free culture (AID 720682)
Procedure, shortened: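 Read-out: 485/535 nm fluorescence intensity, calibrated against fluorescein. Medium only (DMEM + 10% FBS, no cells); test compound or DMSO vehicle added by pintool before plate reading.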

[10] = qHTS assay to test for compound auto fluorescence at 590 nm (red) in HEK293 cell free culture (AID 720683)
Procedure, shortened: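 Red-channel autofluorescence of compounds in culture medium (DMEM, 10% FBS), no cells, measured at 540/590 nm. Rose Bengal sodium is the reference fluorophore for equivalence.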

[11] = qHTS assay to test for compound auto fluorescence at 590 nm (red) in HepG2 cell free culture (AID 720684)
Procedure, shortened: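 Cell-free; medium MEM + 10% FBS; compound or DMSO added by pintool; read Ex 540/Em 590 nm; Rose Bengal sodium as red reference fluorophore.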

[12] = qHTS assay to test for compound auto fluorescence at 460 nm (blue) in HepG2 cell free culture (AID 720685)
Procedure, shortened: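 Cell-free plates of MEM plus 10% FBS received 23 nL compound or DMSO vehicle; blue-channel (405/460 nm) intensity scored against triamterene as reference fluorophore.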

[13] = qHTS assay to test for compound auto fluorescence at 535 nm (green) in HepG2 cell free culture (AID 720686)
[14] = qHTS assay to test for compound auto fluorescence at 460 nm (blue) in HepG2 cells (AID 720687)
Procedure, shortened: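 Blue-channel autofluorescence (Ex/Em 405/460 nm, triamterene-equivalent) was measured after 1 hr compound exposure at 37 C, 5% CO2. Cells were HepG2, plated overnight at 37 C in MEM plus 10% FBS.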

[15] = target: Glucocorticoid receptor (Homo sapiens) (UniProt P04150); assay: qHTS assay to identify small molecule agonists of the glucocorticoid receptor (GR) signaling pathway (AID 720691; active = well fitted activation curve with a large enough effect in the signal ratio in the repeat runs, not every such curve was filed as active; the % refers to the signal ratio)
Sequence of Glucocorticoid receptor (Homo sapiens) (P04150 whole entry, looked up): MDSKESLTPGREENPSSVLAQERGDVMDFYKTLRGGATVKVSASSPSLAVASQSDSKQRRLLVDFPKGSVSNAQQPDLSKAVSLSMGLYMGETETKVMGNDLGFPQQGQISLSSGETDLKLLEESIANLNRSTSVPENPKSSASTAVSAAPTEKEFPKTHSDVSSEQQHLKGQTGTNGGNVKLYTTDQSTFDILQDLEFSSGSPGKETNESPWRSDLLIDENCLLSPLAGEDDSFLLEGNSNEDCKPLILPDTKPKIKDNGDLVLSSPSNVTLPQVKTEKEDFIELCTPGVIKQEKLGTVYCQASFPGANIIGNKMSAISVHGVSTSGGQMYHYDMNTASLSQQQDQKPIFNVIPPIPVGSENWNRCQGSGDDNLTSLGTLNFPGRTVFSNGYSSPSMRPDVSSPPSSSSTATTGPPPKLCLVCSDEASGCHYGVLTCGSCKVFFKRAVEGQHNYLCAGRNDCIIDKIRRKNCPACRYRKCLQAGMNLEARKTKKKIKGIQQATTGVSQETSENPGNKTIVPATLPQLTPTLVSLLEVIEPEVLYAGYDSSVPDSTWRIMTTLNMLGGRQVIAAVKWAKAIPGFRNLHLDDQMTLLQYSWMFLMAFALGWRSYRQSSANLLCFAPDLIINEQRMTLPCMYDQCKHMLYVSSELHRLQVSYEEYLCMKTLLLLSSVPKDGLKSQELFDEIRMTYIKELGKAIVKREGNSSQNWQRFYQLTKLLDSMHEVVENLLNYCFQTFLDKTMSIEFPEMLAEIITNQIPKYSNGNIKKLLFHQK
Procedure, shortened: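 Cells: GR-bla HeLa, endogenous GR with stably integrated GRE-beta-lactamase reporter. Treatment 18 h, 37 C, compounds delivered in DMSO. Detection via LiveBLAzer B/G FRET substrate, 2 h RT, fluorescence intensity.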

[16] = qHTS assay for small molecule agonists of the p53 signaling pathway - cell viability (AID 651633; calls by dose curve;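 also: p53RE-bla HCT reporter cells with a stable beta-lactamase p53 reporter; series mostly up to about 83 µM; nearly all actives have a fitted effect of over 30% in size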)
Procedure, shortened: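 Viability counter-read: CellTiter-Glo luminescence (30 min, room temperature) in the same p53RE-bla plates. These plates had been exposed to compounds for 16 h at 37 C.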

[17] = qHTS assay for small molecules that induce genotoxicity in human embryonic kidney cells expressing luciferase-tagged ATAD5 (AID 651632); also: nearly all actives have a fitted effect of over 15% in size
Procedure, shortened: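 Quantitative HTS in HEK293T expressing luciferase-tagged ATAD5, whose levels rise upon DNA damage. Exposure ran 16 hr at 37C and 5% CO2, with luminescence read 30 min after Amplite addition at room temperature.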

[18] = qHTS assay to test for compound auto fluorescence at 460 nm (blue) in HEK293 cells (AID 720678)
Procedure, shortened: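 HEK293 cells (2,000 per well, medium with 10% dialyzed FBS) attached for 4-5 hr at 37C, then received compound and stood overnight at 37C, 5% CO2. Blue fluorescence was read at Ex/Em 405/460 nm and expressed relative to triamterene.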

[19] = target: Glucocorticoid receptor (Homo sapiens) (UniProt P04150); assay: qHTS assay to identify small molecule antagonists of the glucocorticoid receptor (GR) signaling pathway (AID 720692; active = well fitted inhibition curve with a large enough effect in the signal ratio in the repeat runs, not every such curve was filed as active; the % refers to the signal ratio; also: potency is read from the fitted curve at half-maximal effect)
Procedure, shortened: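 Quantitative HTS in antagonist format: HeLa cells expressing endogenous GR and a stably integrated GRE-bla reporter, stimulated with 5 nM dexamethasone (final) alongside test compounds for 18 h.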
% is scaled to controls: 0 for no effect and ±100 for the full control effect.

OC[C@H]1O[C@@H](n2cnc3c(=S)nc[nH]c32)[C@H](O)[C@@H]1O
inactive: Potency [1] | Potency [2] | outcome [4] | outcome [5] | outcome [6] | outcome [7] | Potency [8] | outcome [9] | outcome [10] | outcome [11] | Potency [12] | outcome [13] | Potency [14] | Potency [15]
active: Potency [3] 0.211 µM

C=CCc1ccccc1OCC(O)CNC(C)C (centres undefined)
inactive: Potency [16] | Potency [1] | Potency [2] | outcome [4] | outcome [5] | outcome [6] | outcome [7] | Potency [8] | outcome [9] | outcome [10] | Potency [12]

O=C1C(=O)c2ccccc2C(O)=C1C1CCC(c2ccc(Cl)cc2)CC1 (centres undefined)
inactive: Potency [17] | Potency [1] | Potency [2] | fluorescence, relative to Rose Bengal [4] -0.463% [at 18.6 µM] | fluorescence, % of fluorescein control [5] -0.0011% [at 18.6 µM] | fluorescence, % of triamterene [18] 0.0437% [at 18.6 µM] | fluorescence, % of fluorescent control [6] 0.421% [at 18.6 µM] | fluorescence, % of fluorescein [7] -0.014% [at 18.6 µM] | fluorescence, % of fluorescent control [8] -0.0599% [at 18.6 µM] | activity change [9] -0.0167% [at 18.6 µM] | fluorescence, % of fluorescent control [10] 0.0147% [at 18.6 µM] | fluorescence, % of Rose Bengal [11] 0.0009% [at 18.6 µM] | fluorescence, % of fluorescent control [12] 0.0263% [at 18.6 µM] | fluorescence, % of fluorescent control [14] 0.0025% [at 18.6 µM]

C[C@]1(Cn2ccnn2)[C@H](C(=O)O)N2C(=O)C[C@H]2S1(=O)=O
inactive: Potency [16] | Potency [1] | Potency [2] | outcome [4] | outcome [5] | Potency [18] | outcome [6] | outcome [7] | Potency [8] | outcome [9] | outcome [10] | outcome [11] | Potency [12] | Potency [14]

O=c1cc(-c2ccccc2)oc2cc(O)cc(O)c12
active: Potency [2] 30.6 µM | Potency [3] 3.86 µM | Potency [19] 19.5 µM
inactive: Potency [16] | Potency [1] | outcome [4] | outcome [5] | Potency [18] | outcome [6] | outcome [7] | Potency [8] | outcome [9] | outcome [10] | Potency [12] | outcome [13] | Potency [15]

C[C@@H]1CN(CCCn2c3ccccc3c3ccccc32)C[C@H](C)N1
inactive: Potency [17] | Potency [2] | outcome [4] | outcome [5] | Potency [18] | outcome [6] | outcome [7] | Potency [8] | outcome [9] | outcome [10] | outcome [11] | Potency [12] | outcome [13] | Potency [14]

CCCCC(CC)COP(=O)(O)O (centres undefined)
inactive: Potency [17] | outcome [4] | outcome [5] | Potency [18] | outcome [6] | outcome [7] | Potency [8] | outcome [9] | outcome [10] | Potency [12] | outcome [13] | Potency [14] | Potency [15]
active: Potency [19] 49.8 µM

COC(=O)CS
inactive: Potency [16] | Potency [1] | Potency [2] | Potency [3] | outcome [4] | outcome [5] | Potency [18] | outcome [6] | outcome [7] | Potency [8] | outcome [9] | outcome [10] | outcome [11] | Potency [12] | outcome [13] | Potency [14]

C=C1CCC2CC1C2(C)C (centres undefined)
inactive: Potency [16] | outcome [4] | outcome [5] | Potency [18] | outcome [6] | outcome [7] | Potency [8] | outcome [9] | outcome [10] | Potency [12] | outcome [13] | Potency [14]

C[C@@]12CCC[C@H]1[C@@H]1CC[C@H]3C[C@@H](O)CC[C@]3(C)[C@H]1CC2
inactive: Potency [16] | Potency [1] | Potency [2] | Potency [3] | outcome [4] | outcome [5] | Potency [18] | outcome [6] | outcome [7] | Potency [8] | outcome [9] | outcome [10] | outcome [11] | Potency [12] | outcome [13] | Potency [14] | Potency [15] | Potency [19]

CC1CC(OC(=O)C(O)c2ccccc2)CC(C)(C)N1C (centres undefined)
inactive: Potency [16] | Potency [1] | Potency [2] | outcome [4] | outcome [5] | Potency [18] | outcome [6] | outcome [7] | Potency [8] | outcome [9] | outcome [10] | outcome [11] | Potency [12] | outcome [13] | Potency [14] | Potency [15] | Potency [19]

COC(=O)CCS
inactive: Potency [16] | Potency [1] | Potency [2] | Potency [3] | outcome [4] | outcome [5] | Potency [18] | outcome [6] | outcome [7] | Potency [8] | outcome [9] | outcome [10] | outcome [11] | Potency [12] | outcome [13] | Potency [14] | Potency [15] | Potency [19]
